In PubChem BioAssay (NCI) one finds growth data, which are given here for 13 compounds.

Test systems include SR leukemia; RPMI-8226 leukemia; OVCAR-8 ovarian; OVCAR-5 ovarian; SK-OV-3 ovarian; IGROV1 ovarian; OVCAR-3 ovarian; HS 578T breast; NCI/ADR-RES ovarian; OVCAR-4 ovarian.
Holding throughout (assay): NCI-60 one-dose screen, 48 h (100 = growth as untreated, 0 = no growth, -100 = all killed)
Holding throughout (conditions): 10 µM unless noted

Compounds without any hit were thinned out: in the full panel of roughly 83,000, 20% have a hit.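 In brief: 96-well plates, 48 h treatment, single concentration, percent growth endpoint.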 Values without a mark were called inactive. The source made the active and inactive calls. The calls were made as follows: active = growth percent below 10; inactive = the rest.

For the compound `N#Cc1c(N)nnn1Cc1cc(=O)oc2ccc(O)cc12`, the growth in the experiment on SR leukemia was 95.3%; with RPMI-8226 leukemia it was 94.1%; in the experiment with OVCAR-8 ovarian, 100%; with OVCAR-5 ovarian, 106%; with SK-OV-3 ovarian, 112%; in the experiment with IGROV1 ovarian, 112%. Also, the growth in the experiment with OVCAR-3 ovarian is 113%; in the experiment with HS 578T breast it was 99%; in the experiment with NCI/ADR-RES ovarian, 111%.

For the compound `COc1ccc(-c2cc3cnc4ccccc4c3oc2=O)cc1`, the growth is 74.6% with SR leukemia; 102% with RPMI-8226 leukemia; 105% with OVCAR-8 ovarian; 101% with OVCAR-5 ovarian; 103% with OVCAR-4 ovarian; 106% in the experiment on IGROV1 ovarian. Besides, the growth is 106% with OVCAR-3 ovarian, 100% with HS 578T breast and 102% in the experiment with NCI/ADR-RES ovarian.

In the case of `COc1ccc(/C=C(\C#N)c2cc3ccccc3[nH]2)cc1`, the growth was 11.4% in the experiment with SR leukemia; 14.9% with RPMI-8226 leukemia; 32% in the experiment with OVCAR-8 ovarian; 42.5% in the experiment with OVCAR-5 ovarian; 62.4% with OVCAR-4 ovarian; 45.7% in the experiment with IGROV1 ovarian. For the same compound, the growth in the experiment with OVCAR-3 ovarian was 14.1%; in the experiment on HS 578T breast, 22.9%; with NCI/ADR-RES ovarian, -6.87% (active).

Take `COc1ccc(C2=C(CN)C(O)NC(=NCC(=O)c3ccc4ccccc4c3)N2)cc1` (configuration not stated): the growth in the experiment on SR leukemia is 99.4%; with RPMI-8226 leukemia it was 119%; in the experiment with OVCAR-8 ovarian, 98.8%; in the experiment on OVCAR-5 ovarian, 99.8%; in the experiment on SK-OV-3 ovarian, 89.4%; in the experiment on IGROV1 ovarian, 102%. The growth was 99.9% with OVCAR-3 ovarian, 116% in the experiment on HS 578T breast and 103% in the experiment with NCI/ADR-RES ovarian.

For the compound `COc1ccc(CN2CCc3c(Cl)nc(N)nc3C2=O)c(OC)c1`, the growth in the experiment with SR leukemia was 3.87% [100 µM] (active); in the experiment with RPMI-8226 leukemia it was 12.7% [100 µM]; with OVCAR-8 ovarian, 1.04% [100 µM] (active); with OVCAR-5 ovarian it was 45.1% [100 µM]; with SK-OV-3 ovarian it was 8.93% [100 µM] (active); with IGROV1 ovarian, -37.3% [100 µM] (active). In addition, the growth with OVCAR-3 ovarian is -22.4% [100 µM] (active); with HS 578T breast it was 49.9% [100 µM]; in the experiment with NCI/ADR-RES ovarian, 4.29% [100 µM] (active).

In the case of `O=C(Nc1ccc2ccccc2c1)c1cc2ccccc2cc1O`, the growth with SR leukemia was 82%; in the experiment on RPMI-8226 leukemia, 49.9%; in the experiment on OVCAR-8 ovarian, 102%; in the experiment on OVCAR-5 ovarian, 98.8%; with SK-OV-3 ovarian it was 94.3%; with IGROV1 ovarian, 59.8%. Moreover, the growth is -0.789% (active) in the experiment on OVCAR-3 ovarian, 105% with HS 578T breast and 87.6% in the experiment with NCI/ADR-RES ovarian.

Regarding `O=C(CCCCCCCCC(=O)N/N=C\c1ccccc1O)N/N=C\c1ccccc1O`, the growth is 13.5% in the experiment on SR leukemia; 32.8% in the experiment on RPMI-8226 leukemia; 25.5% in the experiment on OVCAR-8 ovarian; 67.5% in the experiment on OVCAR-5 ovarian; 36.9% in the experiment on SK-OV-3 ovarian; 29.6% in the experiment on IGROV1 ovarian. For the same compound, the growth in the experiment on OVCAR-3 ovarian is 39.8%; in the experiment on HS 578T breast it was 46.8%; in the experiment with NCI/ADR-RES ovarian it was 14.1%.

Turning to `Cn1cc(C2=C(c3cccc4ccccc34)C(=O)NC2=O)c2cc(Br)ccc21`, the growth is 60.8% in the experiment on SR leukemia; 121% in the experiment with RPMI-8226 leukemia; 95.9% in the experiment with OVCAR-8 ovarian; 126% in the experiment on OVCAR-5 ovarian; 124% with OVCAR-4 ovarian; 94.9% with IGROV1 ovarian. In addition, the growth in the experiment with OVCAR-3 ovarian is 104%; in the experiment with HS 578T breast, 82%; in the experiment with NCI/ADR-RES ovarian, 92.2%.

For `COc1ccc(NC(=O)Nc2ccccc2CNc2nc(Nc3ccc(OCCN4CCCC4)cc3)ncc2Cl)cc1`, the growth in the experiment with SR leukemia is 11.6%; in the experiment on RPMI-8226 leukemia, -18.5% (active); with OVCAR-8 ovarian it was -18.2% (active); in the experiment on OVCAR-5 ovarian, 21.1%; in the experiment with OVCAR-4 ovarian, -74.3% (active); with IGROV1 ovarian, 24.3%. Besides, the growth was -83.8% (active) with OVCAR-3 ovarian, -67.7% (active) in the experiment with HS 578T breast and 6.48% (active) with NCI/ADR-RES ovarian.

Turning to `CC1=C2[C@@H](CC1)[C@]1(C)O[C@@](C3CC3)(C[C@H]1OC(=O)CO)[C@H]2OC(=O)/C=C/c1ccccc1`, the growth in the experiment on SR leukemia was 80.4%; with RPMI-8226 leukemia it was 84.3%; with OVCAR-8 ovarian, 8.13% (active); in the experiment on OVCAR-5 ovarian, 96%; in the experiment with SK-OV-3 ovarian it was 99.3%; with IGROV1 ovarian, 100%. For the same compound, the growth in the experiment with OVCAR-3 ovarian is 95.2%; in the experiment on HS 578T breast it was -14.6% (active); in the experiment on NCI/ADR-RES ovarian, 2.55% (active).

On to `N#C/C(=C\c1ccc(Br)cc1)n1nnc2c(F)cccc21`, for which the growth is 23.1% in the experiment with SR leukemia; -20.2% (active) with RPMI-8226 leukemia; 7.76% (active) in the experiment on OVCAR-8 ovarian; 1.16% (active) in the experiment on OVCAR-5 ovarian; 40.7% in the experiment with SK-OV-3 ovarian; -24.3% (active) with IGROV1 ovarian. For the same compound, the growth in the experiment on OVCAR-3 ovarian is -51.1% (active); in the experiment on HS 578T breast, 11%; in the experiment on NCI/ADR-RES ovarian it was 2.56% (active).

With `CC(C)(C)c1cc(C(C)(C)c2ccccc2)cc(Cc2cc(C(C)(C)c3ccccc3)cc(C(C)(C)C)c2O)c1O`, the growth was -21.9% (active) in the experiment with SR leukemia; 91% with RPMI-8226 leukemia; 97.9% with OVCAR-8 ovarian; 90.2% with OVCAR-4 ovarian; 105% in the experiment on SK-OV-3 ovarian; 96.5% in the experiment with IGROV1 ovarian. The values for the growth in the experiment on OVCAR-3 ovarian, in the experiment on HS 578T breast and in the experiment on NCI/ADR-RES ovarian were 106%, 105% and 102%, respectively.

As to `CC(=O)c1c(C)nc(SCC(=O)Nc2ccc(Cl)cc2)n1-c1ccc(Cl)cc1`, the growth with SR leukemia is 90.6%; in the experiment with RPMI-8226 leukemia, 71.1%; in the experiment on OVCAR-8 ovarian, 89.3%; with OVCAR-4 ovarian it was 102%; in the experiment with SK-OV-3 ovarian, 85.9%; with IGROV1 ovarian, 97.9%. The growth with OVCAR-3 ovarian was 99.4%; in the experiment on HS 578T breast, 79.4%; in the experiment on NCI/ADR-RES ovarian, 89.2%.
